This is an account of results in PubChem BioAssay (NCI).

This is part of a sample that, as a whole, favours compounds with a hit. Of some 83,000 tested, about 20% had one in any assay.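 Cell lines were cultured in 96-well plates, exposed to a single compound concentration, and assessed for percent growth 48 hours later.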 Unmarked numbers belong to inactive results. Activity calls are given as the source filed them.

This assay deals with U251 CNS. In words: NCI-60 one-dose screen, 48 h (100 = growth as untreated, 0 = no growth, -100 = all killed). Conditions: 10 µM unless noted. The protocol:
Growth inhibition of the U251 human tumor cell line is measured as a screen for anti-cancer activity. Cells are grown in 96 well plates and exposed to the test compound for 48 hours. Compounds are tested at a single concentration, which is 10^-5 M for most compounds. The reported endpoint is percent growth (GI% or GIPRCNT), where numbers from 0 - 100% represent growth inhibition, and numbers from -100% - 0 represent cell death. For example, a value of 40 represents 60% growth inhibition. A value of 0 means no net growth occurred over the course of the experiment. A value of -40 indicates 40% of cells at the beginning of the experiment died by the end of the experiment. A value of -100 means all cells are dead at the end of the experiment.
NCI-60 Human Tumor Cell Lines Screen was performed using the standard one-dose NCI protocol, which is described in more detail at https://dtp.cancer.gov/discovery_development/nci-60/default.htm.
Compounds with GIPRCNT values below 10 were considered active. Activity score was based on GIPRCNT using the following formula: […]
Score is 0 for GIPRCNT values of 100 or above, 50 for GIPRCNT values of 0, and 100 for GIPRCNT values of -100.
For `COc1ccc(/C=c2\sc3n(c2=O)C2C(NN=3)N(C)C(=O)N2C)cc1` (stereo not given), the growth was 29.3%.
On to `O=C(c1ccncc1)N1N=C(c2ccc(Cl)cc2)CC1c1c[nH]c2ccccc12` (stereo not given), for which the growth is 93.4%.
As for `CCCCCCCCCCn1cc[n+](C)c1`, the growth is 21.7%.
As to `CN(C)C/C=C/C(=O)Nc1cc2c(Nc3ccc(F)c(Cl)c3F)ncnc2cc1OCCOC(F)F`, the growth was 27.9%.
On to `CCCCCCc1nc2c(c(C)nn2-c2ccccc2)c2c1CCCCC2`, for which the growth was 102%.
`CCCCCCCCCCCCCCCCC(Br)C(=O)O` (stereo not given): the growth was 102%.
Regarding `C=C1C(=O)O[C@H]2[C@H]1CC/C(COC(=O)NCCc1ccc(Br)cc1)=C\CC[C@@]1(C)O[C@@H]21`, the growth was 41.2%.
`O=C1NCC(c2cc3ccccc3[nH]c2=O)Nc2ccccc21` (stereo not given): the growth is 102%.
Turning to `COc1cc(OC)cc(-c2n[nH]nc2-c2ccc3c(c2)OCO3)c1`, the growth was 7.92% (active).
As for `COc1cc(/C=C/C(=O)c2ccccc2O)ccc1OCCCOc1cc2c(cc1OC)C(=O)N1CCC[C@H]1C=N2`, the figure is -74.7% (active); as for `O=C(/C=C/CN1CCOCC1)Nc1cc2c(Nc3cccc(Cl)c3F)ncnc2cc1OCCOC(F)F`, 94.1%.
Consider `CC[C@]1(O)C[C@@H]2CN(Cc3c([nH]c4ccccc34)[C@@](C(=O)OC)(c3cc4c(cc3OC)N(C)[C@H]3[C@@](O)(C(=O)OC)[C@H](OC(C)=O)[C@]5(CC)[C@@H]6C[C@@H]6CN6CC[C@]43[C@@H]65)C2)C1`, for which the growth was 6.95% (active).
In the case of `CCC(c1ccc(OC)cc1)C(CC)c1ccc(OCC[N+](C)(C)C)cc1` (stereo not given), the growth is 18.9%.
Next, `CCCCCC/C=C\CCCCCCCCOc1ccc(CCOP(=O)(O)OCC[N+](C)(C)C)cc1`: 27.5%; `O=C1C2=C(C(=O)c3c(O)ccc(O)c31)N(c1cccnc1)Cc1ccccc1O2`: 2.04% (active).
`NC(=O)c1c(NC(=O)c2ccc(OCC3CCCO3)cc2)sc2c1CCCC2` (stereo not given): the growth is 95.2%.
Consider `O=[N+]([O-])c1ccc(S(=O)(=O)N2CCN(c3ccnc4cc(Cl)ccc34)CC2)c([N+](=O)[O-])c1`, for which the growth is 93.9%.
As to `CCNc1nc(N2CC(=O)Nc3cc(OC)ccc32)c2ccccc2n1`, the growth is 8.29% (active).
In the case of `Cc1nc(Nc2cccnc2)sc1C(=O)/C=C/c1ccc(Cl)cc1`, the growth is 3.86% (active).
Next, `COc1ccc(/C=C2\CCCC3=C2NC(C)=NC3c2ccc(OC)c(OC)c2)cc1OC` (stereo not given): 18.3%; `CCC(=O)Oc1ccc2c(c1)CC[C@@H]1[C@@H]2CC[C@]2(C)C[C@H](OC(=O)CC)C[C@@H]12`: 48.3%; `COc1ccc(C(=O)c2cc(OC)c(OC)c(OC)c2)cc1/C=C/C(=O)c1ccc(OC)c(OC)c1`: 25.5%.
As for `O=C1Nc2cc(Cl)ccc2/C1=C/c1ccc(N2CCOCC2)s1`, the figure is 96.7%.
Take `CCOC(=O)c1cc(/C(=N\O)c2cc(OC)c(OC)c(OC)c2)n2cc(C)cc(C)c12`: the growth was 12.6%.
As to `CN(C)c1ccc(/C=C\N=Nc2ccc(Br)cc2)cc1`, the growth is 68.4%.
For `O=C1N=C(c2c(-c3[nH]c(=O)c4ccc(Br)cc4c3O)c(O)c3ccccc3c2O)C(=O)c2cc(Br)ccc21`, the growth is -57.9% (active).
On to `COc1ncc(-c2ccc3ncnc(Nc4cccc(Cl)c4)c3c2)cc1N(S(C)(=O)=O)S(C)(=O)=O`, for which the growth was 82.1%.
As for `NC(=O)NC(=O)/C=C/C(=O)OCCCl`, the figure is 101%; as for `Cc1ccc(S(=O)(=O)N2CCC(C(=O)Nc3ccc(F)cc3F)CC2)cc1`, 101%; as for `Cc1ccc2nc(-c3c(CCCO)noc3N)[nH]c(=O)c2c1`, 99.6%.
On to `N#CC1=C(N)OC2=C(C(=O)CCC2)C1c1ccco1` (stereo not given), for which the growth was 99.3%.
As for `COc1ccc(/C=C/c2cc(N3CCOCC3)c3cc(F)c(F)cc3n2)cc1OC`, the figure is 23.5%; as for `CCCCNc1nnc(-c2cc(-c3cc4ccccc4o3)nn2-c2ccccc2)o1`, 82.1%; as for `CC(=O)/C=C/c1cc2cc(Cl)ccc2[nH]c1=O`, 62.1%.
With `CC(C)(C)c1ccc(S(=O)(=O)Oc2ccc3c4c(c(=O)oc3c2)CCCCC4)cc1`, the growth was 54.3%.
As for `COc1cc2oc(-c3cccc(NC(=O)Nc4ccc5c(c4)OCO5)c3)cc(=O)c2c(OC)c1OC`, the growth is 62.1%.
On to `Cc1ccc(S(=O)(=O)OCC(=O)Nc2ccc(C(=O)O)c(O)c2)cc1`, for which the growth is 96.7%.
Turning to `O=C(Nc1ccc(Cl)cc1)c1cc(-c2ccc(F)cc2)c2sc(=O)[nH]c2n1`, the growth is 9.42% (active).
In the case of `CC(CCc1ccccc1)NC(=O)c1n[nH]c(=O)c2ccccc12` (stereo not given), the growth is 103%.
Next, `C=C1C(=O)O[C@H]2[C@H]1CC/C(COC(=O)NCc1cc(OC)c(OC)c(OC)c1)=C\CC[C@@]1(C)O[C@@H]21`: 81.3%.
